This passage reports binding signal results from paper PMC10668032, “Altered binding affinity of SIX1-Q177R correlates with enhanced WNT5A and WNT pathway effector expression in Wilms tumor”.

In all, about 33,000 sequences were measured (“e-score”: median about -0.05, highest 2% from about 0.38 on). The sample holds the highest values, similar sequences and a random draw of the others, so the mix is not that of the screen.

The target of this test is T1, SIX1-Q177R homeodomain (human, UniProt Q15475 108-198, Q177R).
T1 sequence: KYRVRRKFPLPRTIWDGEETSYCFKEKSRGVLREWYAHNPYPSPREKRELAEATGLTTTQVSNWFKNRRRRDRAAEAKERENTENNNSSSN
Kind of test: universal protein binding microarray; Universal all-10-mer PBM (8x60K, AMADID 030236), 300 nM GST-tagged protein, Alexa Fluor 488 anti-GST; buffer, salt, pH and temperature not stated (as in Berger); high values mean tight binding. The note with it: protein: ivt; tags: N-terminal GST; dsDNA, one strand shown. The method, boiled down: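 GST-tagged homeodomains were made by in vitro transcription/translation and quantified by anti-GST western blot against a recombinant GST standard curve. They were applied in duplicate at 300 nM final concentration to universal 'all 10-mer' protein binding microarrays (8×60K format). Binding was quantified as 8-mer E-scores with the Universal PBM Analysis Suite.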
As for CGTGTCCC, the binding signal was 0.398 ± 0.0161 E-score.

As to GGTACACA, the binding signal is 0.322 ± 0.0315 E-score. With ATCAGACA, the binding signal was determined as 0.204 ± 0.00355 E-score. The figure for CACGGTGG is 0.26 ± 0.0142 E-score; for CACACATA it is 0.15 ± 0.0738 E-score. For CCGACCAC, the binding signal was 0.192 ± 0.0175 E-score. As to CACCGGAA, the binding signal is 0.288 ± 0.0177 E-score. On to AAACAACA, for which the binding signal is 0.166 ± 0.016 E-score. The figure for CCCTTGTA is 0.2081 ± 0.00151 E-score.

Turning to GTGTTAAC, the binding signal was found to be 0.415 ± 0.0316 E-score.

Consider AAAGGGGG, for which the binding signal amounted to 0.233 ± 0.0235 E-score.

With ATGGCCGA, the binding signal came out at 0.155 ± 0.00984 E-score. Regarding CACGCCCC, the binding signal was 0.29 ± 0.0136 E-score. The figure for ACCCTCTC is 0.164 ± 0.0166 E-score.

Turning to CATACACG, the binding signal is 0.385 ± 0.00816 E-score. Consider GACACTAA, for which the binding signal stood at 0.369 ± 0.00967 E-score. For AGCACACG, the binding signal was 0.257 ± 0.015 E-score. As for AACACTCT, the binding signal was determined as 0.35 ± 0.036 E-score. For the sequence CTTGACAC, the binding signal was determined as 0.42915 ± 0.000184 E-score. In the case of AGAAGGTG, the binding signal is 0.302 ± 0.0205 E-score.

In the case of CCCGGTGC, the binding signal is 0.154 ± 0.0105 E-score. Turning to ACACAGCC, the binding signal was 0.164 ± 0.059 E-score. Turning to GATCCCCA, the binding signal was found to be 0.267 ± 0.0387 E-score. AACACGTG: the binding signal is 0.371 ± 0.00902 E-score.

As to AAGCACAC, the binding signal was 0.276 ± 0.0054 E-score. The figure for CCGGTATA is 0.183 ± 0.0142 E-score; for ACACAGGT it is 0.252 ± 0.0297 E-score.

ATGACGCC: the binding signal was 0.172 ± 0.00576 E-score. Take ACCCTGGA: the binding signal amounted to 0.168 ± 0.028 E-score. Regarding CAACACCC, the binding signal was determined as 0.456 ± 0.00535 E-score.

With ATCCGACA, the binding signal was 0.238 ± 0.04 E-score. Take ATATAGTG: the binding signal was determined as 0.265 ± 0.00494 E-score. Turning to AACACGTA, the binding signal turned out to be 0.343 ± 0.0046 E-score. Consider CACGCACG, for which the binding signal is 0.304 E-score. Take CGCGCACC: the binding signal turned out to be 0.193 ± 0.014 E-score. On to CCGACCCG, for which the binding signal turned out to be 0.176 ± 0.00738 E-score. Turning to TAAGTGTA, the binding signal came out at 0.373 ± 0.0287 E-score. With ACACGTGT, the binding signal is 0.4552 ± 0.00158 E-score. CGTGTTGA: the binding signal is 0.358 ± 0.0177 E-score. Turning to ACCCCGCG, the binding signal is 0.254 ± 0.0276 E-score. The figure for ACCAAACA is 0.244 ± 0.0473 E-score; for CGCACCAG it is 0.17 ± 0.0676 E-score; for ACAAGGGG it is 0.185 ± 0.0199 E-score.

Regarding CAGTGTGA, the binding signal worked out at 0.306 ± 0.0246 E-score.

On to AACTGGTG, for which the binding signal worked out at 0.364 ± 0.0186 E-score. The figure for AAGGGGTG is 0.227 ± 0.00304 E-score; for CACCCTGA it is 0.339 ± 0.0238 E-score. Take ACCCCATA: the binding signal turned out to be 0.249 ± 0.00713 E-score.

Regarding AACACTAG, the binding signal was 0.357 ± 0.0233 E-score. For the sequence AAGCTACA, the binding signal stood at 0.178 ± 0.0271 E-score. On to CACGACCG, for which the binding signal was determined as 0.225 ± 0.0274 E-score. With ACCCCACC, the binding signal was 0.327 ± 0.05 E-score.

As for CACACCCG, the binding signal was determined as 0.423 ± 0.0208 E-score.

Consider AGTGTTGC, for which the binding signal is 0.321 ± 0.00542 E-score. Consider ACCCTTCA, for which the binding signal turned out to be 0.166 ± 0.0264 E-score. In the case of AGACCCCA, the binding signal turned out to be 0.175 ± 0.0169 E-score.

For AGTACCCG, the binding signal is 0.154 ± 0.00938 E-score. The figure for TGCCGACA is 0.177 ± 0.00329 E-score.

In the case of CGTGTATC, the binding signal is 0.39 ± 0.00909 E-score.

For the sequence GACCACAC, the binding signal amounted to 0.269 ± 0.0108 E-score. The figure for AGGTGTCC is 0.464 ± 0.0052 E-score; for ACGATAGT it is 0.157 ± 0.0172 E-score. In the case of ATAGACAC, the binding signal came to 0.428 ± 0.0191 E-score. Turning to GGATACTA, the binding signal came to 0.152 ± 0.0189 E-score. On to CACACTAG, for which the binding signal is 0.25 ± 0.0068 E-score. Take CACTAGTC: the binding signal turned out to be 0.208 ± 0.0318 E-score.

Turning to AGCACCCC, the binding signal is 0.295 ± 0.0259 E-score.

As to AGCTACAC, the binding signal is 0.435 ± 0.00848 E-score. The figure for ACCCTGAG is 0.245 ± 0.0251 E-score. The figure for CACTCTAC is 0.291 ± 0.0135 E-score; for GGAGTCAC it is 0.3325 ± 0.00242 E-score. TAGTGAGA: the binding signal was 0.154 ± 0.0331 E-score. As to AAGTGTAT, the binding signal came to 0.317 ± 0.0537 E-score.

For GCGAACAC, the binding signal worked out at 0.4086 ± 0.0011 E-score. The figure for GTGTGTTA is 0.298 ± 0.00829 E-score; for TATATATA it is 0.181 ± 0.042 E-score; for ACCAAGAG it is 0.213 ± 0.0142 E-score. The figure for CACGAGTA is 0.167 ± 0.0394 E-score; for CACCTCCC it is 0.256 ± 0.00611 E-score; for CTGGTGTA it is 0.4837 ± 0.00053 E-score. Regarding GAGGGGAC, the binding signal came to 0.2 ± 0.0143 E-score.

Regarding ATATACCG, the binding signal was 0.15 ± 0.0185 E-score. On to GCGTATAC, for which the binding signal was found to be 0.158 ± 0.00385 E-score. Turning to CGGACACA, the binding signal was found to be 0.226 ± 0.0432 E-score. The figure for GAGAACAC is 0.3811 ± 0.000742 E-score; for AAACACCA it is 0.454 ± 0.0052 E-score. Turning to CGGTGTTC, the binding signal was determined as 0.476 ± 0.00165 E-score.

In the case of AATACACC, the binding signal was found to be 0.46 ± 0.00939 E-score.
